High-throughput results deposited in PubChem by National Center for Advancing Translational Sciences (NCATS).
Menin-MLL TR inh: qHTS Assay for Inhibitors Targeting the Menin-MLL Interaction in MLL Related Leukemias: Competition With Texas Red Labeled MLL-derived Mutant Peptide; Menin + Texas Red MLL mutant peptide, fluorescence polarization; Potency, µM (series often up to 61.6 µM), inactives show at the highest dose FP activity change, negative = inhibition, hits mostly inhibitors; 0.23% of 270,000 active; active = well fitted inhibition curve with a large enough effect in the polarisation, with a control signal flat, not every such curve was filed as active; inconclusive = small, poorly fitted or top-dose-only effect, or effect the other way, or a change in a side signal; inactive = no such curve, though single readings can be large or run the other way; the % refers to the polarisation; also: potency is read from the fitted curve at half-maximal effect; % of control where 0% means no effect
p53 reactivation: qHTS assay for re-activators of p53 using a Luc reporter; H1299 p53-A138V BP100-luciferase reporter, luminescence, 24 h; Potency, µM (series often up to 92.2 µM), for the others: at the top dose activity change, positive = activation, hits mostly activators; 0.063% of 320,000 active; AID 504706, 2011; active = well fitted activation curve with a large enough effect; inconclusive = small, poorly fitted or top-dose-only effect; inactive = no such curve, though single readings can be large or run the other way; also: potency is read from the fitted curve at half-maximal effect; % of control where 0% means no effect; nearly all actives have a fitted effect of over 45% in size
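p53-null H1299 cells stably carrying temperature-sensitive p53-A138V and a BP100-luciferase reporter were pinned with compounds (4-point, 1:5 series) and held 24 hrs at 37 deg C. Luminescence was read 10 min after detection reagent.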
ClpP mod: qHTS Assay for Activators of ClpP | AID 651965, 2013 | 1.9% of 340,000 active | purified B. subtilis ClpP, FRET peptide cleavage, 20 min | ATP-dependent Clp protease proteolytic subunit (Bacillus subtilis (strain 168)), P80244 | Potency, µM (titrated, usually from 57.5 µM), for the others: at the top dose activity change, negative = active; active = well fitted falling curve with a large enough effect; inconclusive = small, poorly fitted or top-dose-only effect; inactive = no such curve, though single readings can be large or run the other way; also: potency is read from the fitted curve at half-maximal effect; the source files actives as falling curves though it sought activators and does not explain the sign; nearly all actives have a fitted effect of over 65% in size
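ClpP 10 microg/mL final, pH 8 Tris/KCl buffer with BSA, glycerol, Tween-20; compound pinned in; FRET-FV substrate; RT 20 min; Ex320/Em430; ΔFRET vs ADEP 5.8 microM, DMSO, no enzyme.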
CXXC DNA block: qHTS Fluorescence Polarization Assay for Inhibitors of MLL CXXC domain - DNA interaction | Histone-lysine N-methyltransferase 2A (Homo sapiens), Q03164 | MLL-CXXC / FITC-HOXA9 DNA fluorescence polarization | Potency, µM (titrated, usually from 115 µM), for inactives: at the highest dose activity change, negative = inhibition, actives largely listed as inhibitors | 0.037% of 290,000 active; active = well fitted inhibition curve with a large enough effect in the polarisation, with a control signal flat, not every such curve was filed as active; inconclusive = small, poorly fitted or top-dose-only effect, or effect the other way, or a change in a side signal; inactive = no such curve, though single readings can be large or run the other way; the % refers to the polarisation; also: potency is read from the fitted curve at half-maximal effect
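Steps: dispense CXXC domain solution (7 uM) → pin compounds or unlabeled HOX-A9 DNA control → 5 min ambient → add FLSN-HOX-A9 solution (50 nM) → spin → 30 min ambient → fluorescence polarization. Tris pH 7.5/NaCl/DTT/BSA buffer.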
Menin MLL FP FL: qHTS Assay for Inhibitors Targeting the Menin-MLL Interaction in MLL Related Leukemias: Competition With Fluorescein Labeled MLL-derived Peptide; Fluorescence polarization, fluorescein-MLL peptide displacement from menin; AID 1766, 2009; FP activity change, % at 61.4 µM; 290,000 tested, under 10 active; active = well fitted curve in the direction sought with a large enough effect in the polarisation, not every such curve was filed as active; inconclusive = small, poorly fitted or top-dose-only effect, or effect the other way, or a change in a side signal; inactive = no such curve, though single readings can be large or run the other way; the % refers to the polarisation; also: % of control where 0% means no effect
An asterisk follows results filed as active; ? = inconclusive; · = no result given; ! = repeats disagree; [ ] = remark or other dose. This is one part of a sample in which hits are shown more often than they occur.

SMILES | Menin-MLL TR inh | p53 reactivation | ClpP mod | CXXC DNA block | Menin MLL FP FL
O=C(NCc1cccc(Cl)c1)c1cnc(N2CCCCC2)c2ccccc12 | · | · | 32µM* | · | ·
O=C1CCCC2=C1C(c1ccc(Cl)cc1)N=C(Nc1nc3ccccc3o1)N2 (stereo not given) | · | · | 5% | · | ·
COC(=O)c1ccccc1N(Cc1ccccc1)S(C)(=O)=O | 4% | -3% | 25µM* | 2% | 7
CCOc1ccc(NC(=O)N(Cc2cn(CC)c3ccccc23)C2CCCCCC2)cc1 | · | · | -7% | · | ·
Cc1c(/C(O)=C2/C(=O)C(=O)N(CCN3CCOCC3)C2c2cccs2)cnn1-c1ccccc1 (stereo not given) | 4% | ? | 11µM* | 1% | 3
Cc1nc2c(C(=O)NCc3ccc4c(c3)OCO4)cnn2c(C)c1Cc1ccc(F)cc1Cl | ? | -3% | 35µM* | -2% | 2
COc1ccc(CN2CC[C@H]3C=CC[C@@H](C(=O)Nc4ccccc4)[C@H]3C2=O)cc1OC | · | · | 1% | · | ·
CCN(CC)C(=O)CSc1nc(-c2ccco2)cc(C(F)(F)F)c1C#N | -10% | -4% | 32µM* | 10% | 2
COCCN(CCOC)c1nc(C)nc2c1nc(-c1ccccc1)n2CCN(C)C | -9% | · | · | · | 0
O=C(CSc1nc2ccccc2s1)N1N=C(c2cccs2)CC1c1ccc(F)cc1 (stereo not given) | -24% | -7% | 28µM* | 7% | 1
CC(C)CC(NC(=O)NC(CCC(=O)O)C(=O)O)C(=O)O (stereo not given) | 25% | · | · | · | 0
Cc1ccc2[nH]c3c(=O)n(CCN4CCOCC4)cnc3c2c1 | -6% | -2% | ? | 5% | 4
C[C@H](NC(=O)CNC(=O)[C@@H](NC(=O)[C@H](Cc1ccccc1)NC(=O)CNC(=O)CNC[C@@H](N)Cc1ccccc1)[C@@H](C)O)C(=O)N[C@@H](CCCN=C(N)N)C(=O)N[C@@H](CCCCN)C(=O)N[C@@H](CO)C(=O)N[C@@H](C)C(=O)N[C@@H](CCCN=C(N)N)C(=O)N[C@@H](CCCCN)C(N)=O | -5% | · | · | · | -1
Cc1nc(SCC(=O)NCCc2ccccc2)nc(C)c1C | -13% | 2% | 16µM* | 10% | -2
CCCCCCCCC(=O)N/N=C(\C)c1ccc(O)cc1O | 23% | 9% | 32µM* | -2% | 0
COc1ccc(/C=C/c2cnc3ccccc3n2)cc1OC | · | · | -7% | · | ·
Cc1ccc2cc(C(c3nnnn3C3CCCC3)N3CCOCC3)c(=O)[nH]c2c1C (stereo not given) | -1% | -6% | ? | -12% | -2
O=C(O)c1cccc(N2C(=O)c3cccc4cccc(c34)C2=O)c1 | 18% | 6% | ? | -8% | -2
C=CCNC(=O)N1CCc2nc(CCCC)c3c(c2C1)CO[C@@H](C)C3 | 0%[11.7 µM] | · | · | · | -2[11.7 µM]
Cc1nnc(-c2ccccc2)o1 | · | 1% | 0% | 3% | -2
O=c1c2c(nc3c(-c4ccccc4)c[nH]n13)CCC2 | 14% | 11% | 25µM* | -17% | 9
COc1ccc2c(c1)C(=O)[C@H](OC(=O)NCc1ccco1)[C@@H](c1ccc(OC)c(Br)c1)O2 | 4% | · | · | · | 0
CCOC(=O)c1[nH]c2ccc(OC)cc2c1NC(=O)CN1CCC2(CC1)OCCO2 | 37% | -3% | 14µM* | 10% | 2
COC(=O)c1cc(Cl)c(NC(=O)/C=C/c2ccc(Cl)cc2)cc1OC | 5% | 8% | 7% | 19% | -1
COc1ccc(Cn2c(N)c(C#N)c3nc4ccccc4nc32)cc1OC | -1% | -5% | 14µM* | 27% | ?
SMILES | Menin-MLL TR inh | p53 reactivation | ClpP mod | CXXC DNA block | Menin MLL FP FL
CCOC(=O)c1[nH]c2ccc(OC)cc2c1NC(=O)C(C)N1CCC2(CC1)OCCO2 (stereo not given) | 9% | -4% | · | 1% | 2
O=C(O)Cc1sc(-c2ccc(Cl)cc2)nc1-c1ccccc1 | 12% | -2% | -24% | 1% | -1
CCCNC(=O)c1c(N)n(-c2cccc(OC)c2)c2nc3ccccc3nc12 | 29% | -4% | 20µM* | 1% | 3
Cc1cc(C)c(CN2CCN(Cc3ccc(C)o3)C(CCO)C2)c(-n2cccn2)c1 (stereo not given) | ? | 9% | 25µM* | 6% | 1
Cc1ccc(Cn2c(CCNC(=O)c3cccc(C)c3)nc3ccccc32)cc1 | · | · | 22µM* | · | ·
CC(C)Oc1ccccc1C1Nc2ccccc2C(=O)N1c1ccc2c(c1)OCCO2 (stereo not given) | · | 13% | ? | 8% | 3
COc1ccc2c3c(c(=O)oc2c1OCC(N)=O)CCCC3 | 3% | -5% | 28µM* | -1% | 3
COc1cccc(CNC(=O)c2cnc(N3CCCCC3)c3ccccc23)c1 | · | · | -10% | · | ·
Cc1ccc(N(CC(=O)Nc2ccc(-c3nc4ccc(C)cc4s3)cc2)S(C)(=O)=O)cc1 | ? | ? | 11µM* | -9% | 2
CCN(CC)CCNC(=O)c1ccc2c(c1)NC(=O)C(CS(=O)(=O)Cc1ccc(F)cc1Cl)N2 (stereo not given) | · | · | 28µM* | · | ·
CCc1ccc(CN2CCC(n3nccc3NC(=O)C3CCCC3)CC2)cc1 | -20% | 10% | 28µM* | 12% | -1
Cc1cccc(C(=O)OCC(=O)NC(=O)c2ccccc2)c1O | · | -4% | 13µM* | · | ·
CC(=O)Nc1cccc2cc(S(=O)(=O)O)ccc12 | · | · | -8% | · | ·
CCOc1ccc(CNS(=O)(=O)c2cc3c(cc2C)NC(=O)CO3)cc1OC | · | · | 2% | · | ·
O=c1[nH]c2ccc(NCc3ccc(-c4ccc(F)cc4)o3)cc2[nH]1 | · | · | 10% | · | ·
O=C(N/N=C/c1cccc(F)c1)c1cc(-c2ccco2)nc2ccccc12 | ? | 12% | 32µM* | -3% | 4
COc1ccc(NC(=O)c2ccc3c(c2)c(C)c(C)n3Cc2ccc(F)cc2)c(OC)c1 | · | · | 22µM* | · | ·
Cc1ccc2c(c1C)-c1c(ccc(C)c1C)C(=O)C2=O | · | · | 1% | · | ·
Cc1ccc(-c2nc(SCC(=O)NCC3CCCO3)c(-c3ccc(Cl)cc3)[nH]2)cc1 (stereo not given) | 6% | -4% | -21% | 12% | 2
CCOC(=O)c1ccc(N2C(=O)c3n[nH]c(-c4ccco4)c3C2c2ccccc2OC)cc1 (stereo not given) | · | · | -15% | · | ·
O=c1n(Cc2ccccc2)c2cc(Cl)cnc2n1Cc1ccccc1 | -5% | -12% | 28µM* | -4% | 1
CCOC(=O)c1sc2nc(CC(=O)OC)nc(NCc3ccc(F)cc3)c2c1C | -14% | -1% | 3.5µM* | -3% | 1
COc1ccc(NS(=O)(=O)c2cccs2)cn1 | 6% | -2% | · | -3% | -9
CCS(=O)(=O)N1CCN(c2ccc(C(=O)NC3C4CC5CC(C4)CC3C5)cc2[N+](=O)[O-])CC1 (stereo not given) | -11% | -12% | 25µM* | 3% | 2
